Holding throughout (experiment): PBM; 200 nM protein, PBS
Settings in all cases: dsDNA, one strand shown

The target in experiment [1] is HOXB9 (Homo sapiens, UniProt P17482 171-250, T197M).
For experiment [2], the target named is HOXA2 (Homo sapiens, UniProt O43364 129-215, R185T).
Experiment [3] concerns the target HOXB9 (Homo sapiens, UniProt P17482 171-250).
Experiment [4] has as its target HOXA2 (Homo sapiens, UniProt O43364 129-215, R185K).
In experiment [5] the target is HOXB9 (Homo sapiens, UniProt P17482 171-250, R186Q).
Experiment [6] has as its target HOXA2 (Homo sapiens, UniProt O43364 129-215, Y150S).
Experiment [7] deals with HOXA2 (Homo sapiens, UniProt O43364 129-215).
Experiment [8] deals with MSX2 (Homo sapiens, UniProt P35548 130-214, R199I).
Experiment [9] addresses MSX2 (Homo sapiens, UniProt P35548 130-214).
In experiment [10] the target is MSX2 (Homo sapiens, UniProt P35548 130-214, F161Y).
For experiment [11], the target named is PITX2 (Homo sapiens, UniProt Q99697 72-157).
Experiment [12] deals with VAX1 (Homo sapiens, UniProt Q5SQQ9 86-172).
For experiment [13], the target named is VAX1 (Homo sapiens, UniProt Q5SQQ9 86-172, T142I).
The target in experiment [14] is VAX1 (Homo sapiens, UniProt Q5SQQ9 86-172, K157R).
Experiment [15] has as its target T1, NKX2-6 (Homo sapiens, UniProt A6NCS4 118-204, R150C).
T1 sequence: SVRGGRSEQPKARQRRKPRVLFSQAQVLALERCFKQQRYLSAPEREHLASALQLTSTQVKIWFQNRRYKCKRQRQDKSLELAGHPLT

The target of experiment [16] is ALX3 (Homo sapiens, UniProt O95076 139-225, N203Q).
In experiment [17] the target is ALX3 (Homo sapiens, UniProt O95076 139-225).
Experiment [18] concerns the target ALX3 (Homo sapiens, UniProt O95076 139-225, L168Q).
In experiment [19] the target is ALX3 (Homo sapiens, UniProt O95076 139-225, L168V).
Experiment [20] deals with ALX3 (Homo sapiens, UniProt O95076 139-225, N203S).
Sequence of ALX3 (Homo sapiens, UniProt O95076 139-225, N203S) (O95076 139-225 N203S): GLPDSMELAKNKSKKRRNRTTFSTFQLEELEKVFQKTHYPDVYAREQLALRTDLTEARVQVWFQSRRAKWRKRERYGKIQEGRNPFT

Sequence of HOXB9 (Homo sapiens, UniProt P17482 171-250) (P17482 171-250): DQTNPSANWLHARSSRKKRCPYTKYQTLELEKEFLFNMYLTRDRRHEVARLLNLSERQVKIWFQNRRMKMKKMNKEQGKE
Sequence of HOXB9 (Homo sapiens, UniProt P17482 171-250, T197M) (P17482 171-250 T197M): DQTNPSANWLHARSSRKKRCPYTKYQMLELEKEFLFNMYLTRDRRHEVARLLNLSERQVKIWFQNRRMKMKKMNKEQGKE
Sequence of HOXA2 (Homo sapiens, UniProt O43364 129-215, Y150S) (O43364 129-215 Y150S): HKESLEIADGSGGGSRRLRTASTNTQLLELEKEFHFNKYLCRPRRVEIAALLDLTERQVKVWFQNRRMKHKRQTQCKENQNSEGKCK
Sequence of MSX2 (Homo sapiens, UniProt P35548 130-214, F161Y) (P35548 130-214 F161Y): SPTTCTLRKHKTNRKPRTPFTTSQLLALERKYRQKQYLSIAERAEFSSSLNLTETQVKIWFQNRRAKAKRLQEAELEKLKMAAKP
Sequence of MSX2 (Homo sapiens, UniProt P35548 130-214) (P35548 130-214): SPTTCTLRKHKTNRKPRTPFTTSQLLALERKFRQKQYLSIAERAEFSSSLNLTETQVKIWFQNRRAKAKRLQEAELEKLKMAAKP
Sequence of HOXA2 (Homo sapiens, UniProt O43364 129-215) (O43364 129-215): as the sequence (O43364 129-215 Y150S) above, with S22Y counted along it
Sequence of HOXA2 (Homo sapiens, UniProt O43364 129-215, R185K) (O43364 129-215 R185K): as the sequence (O43364 129-215 Y150S) above, with S22Y, R57K counted along it
Sequence of HOXB9 (Homo sapiens, UniProt P17482 171-250, R186Q) (P17482 171-250 R186Q): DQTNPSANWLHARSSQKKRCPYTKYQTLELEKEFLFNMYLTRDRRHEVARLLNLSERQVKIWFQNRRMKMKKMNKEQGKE
Sequence of MSX2 (Homo sapiens, UniProt P35548 130-214, R199I) (P35548 130-214 R199I): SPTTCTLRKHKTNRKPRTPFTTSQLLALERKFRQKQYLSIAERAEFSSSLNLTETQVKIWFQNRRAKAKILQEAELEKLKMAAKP
Sequence of HOXA2 (Homo sapiens, UniProt O43364 129-215, R185T) (O43364 129-215 R185T): as the sequence (O43364 129-215 Y150S) above, with S22Y, R57T counted along it
Sequence of VAX1 (Homo sapiens, UniProt Q5SQQ9 86-172, T142I) (Q5SQQ9 86-172 T142I): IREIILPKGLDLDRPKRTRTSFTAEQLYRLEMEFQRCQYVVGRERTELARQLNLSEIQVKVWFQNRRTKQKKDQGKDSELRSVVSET
Sequence of ALX3 (Homo sapiens, UniProt O95076 139-225, N203Q) (O95076 139-225 N203Q): as the sequence (O95076 139-225 N203S) above, with S65Q counted along it
Sequence of VAX1 (Homo sapiens, UniProt Q5SQQ9 86-172) (Q5SQQ9 86-172): as the sequence (Q5SQQ9 86-172 T142I) above, with I57T counted along it
Sequence of VAX1 (Homo sapiens, UniProt Q5SQQ9 86-172, K157R) (Q5SQQ9 86-172 K157R): as the sequence (Q5SQQ9 86-172 T142I) above, with I57T, K72R counted along it
Sequence of ALX3 (Homo sapiens, UniProt O95076 139-225, L168Q) (O95076 139-225 L168Q): as the sequence (O95076 139-225 N203S) above, with L30Q, S65N counted along it
Sequence of ALX3 (Homo sapiens, UniProt O95076 139-225, L168V) (O95076 139-225 L168V): as the sequence (O95076 139-225 N203S) above, with L30V, S65N counted along it
Sequence of ALX3 (Homo sapiens, UniProt O95076 139-225) (O95076 139-225): as the sequence (O95076 139-225 N203S) above, with S65N counted along it

For GAACCGGC, the binding signal in experiment [1] was 8.52 upbm affinity estimate (log intensity, higher = more binding, comparable within an allelic series); in experiment [2], 7.08 upbm affinity estimate (log intensity, higher = more binding, comparable within an allelic series); in experiment [3], 8.43 upbm affinity estimate (log intensity, higher = more binding, comparable within an allelic series); in [4] it was 10.2 upbm affinity estimate (log intensity, higher = more binding, comparable within an allelic series); in experiment [5], 8.48 upbm affinity estimate (log intensity, higher = more binding, comparable within an allelic series); in [6], 10.4 upbm affinity estimate (log intensity, higher = more binding, comparable within an allelic series). The binding signal in experiment [7] is 7.09 upbm affinity estimate (log intensity, higher = more binding, comparable within an allelic series).
In the case of AGCATCCG, the binding signal is 8.64 upbm affinity estimate (log intensity, higher = more binding, comparable within an allelic series) in experiment [1]; 8.73 upbm affinity estimate (log intensity, higher = more binding, comparable within an allelic series) in experiment [3]; 8.71 upbm affinity estimate (log intensity, higher = more binding, comparable within an allelic series) in [5].
CTGGCGTC: the binding signal in [1] is 8.43 upbm affinity estimate (log intensity, higher = more binding, comparable within an allelic series); in experiment [3], 8.27 upbm affinity estimate (log intensity, higher = more binding, comparable within an allelic series); in experiment [8], 9.45 upbm affinity estimate (log intensity, higher = more binding, comparable within an allelic series); in [9], 9.51 upbm affinity estimate (log intensity, higher = more binding, comparable within an allelic series); in experiment [5], 8.34 upbm affinity estimate (log intensity, higher = more binding, comparable within an allelic series); in [10], 9.44 upbm affinity estimate (log intensity, higher = more binding, comparable within an allelic series).
For the sequence CACGCCTC, the binding signal in [1] was 8.36 upbm affinity estimate (log intensity, higher = more binding, comparable within an allelic series); in [3] it was 8.42 upbm affinity estimate (log intensity, higher = more binding, comparable within an allelic series); in experiment [5], 8.39 upbm affinity estimate (log intensity, higher = more binding, comparable within an allelic series).
As to CGGGCAAC, the binding signal in experiment [1] is 8.62 upbm affinity estimate (log intensity, higher = more binding, comparable within an allelic series); in [3], 8.62 upbm affinity estimate (log intensity, higher = more binding, comparable within an allelic series); in experiment [11], 7.85 upbm affinity estimate (log intensity, higher = more binding, comparable within an allelic series); in experiment [5] it was 8.68 upbm affinity estimate (log intensity, higher = more binding, comparable within an allelic series).
In the case of CGTGGACC, the binding signal in [1] was 8.66 upbm affinity estimate (log intensity, higher = more binding, comparable within an allelic series); in experiment [3], 8.61 upbm affinity estimate (log intensity, higher = more binding, comparable within an allelic series); in [5], 8.63 upbm affinity estimate (log intensity, higher = more binding, comparable within an allelic series).
CGTGGCTC: the binding signal in experiment [1] was 8.5 upbm affinity estimate (log intensity, higher = more binding, comparable within an allelic series); in experiment [3], 8.18 upbm affinity estimate (log intensity, higher = more binding, comparable within an allelic series); in experiment [5], 8.26 upbm affinity estimate (log intensity, higher = more binding, comparable within an allelic series).
On to ACCGGGGA, for which the binding signal in experiment [1] was 8.44 upbm affinity estimate (log intensity, higher = more binding, comparable within an allelic series); in experiment [3], 8.19 upbm affinity estimate (log intensity, higher = more binding, comparable within an allelic series); in experiment [8], 9.45 upbm affinity estimate (log intensity, higher = more binding, comparable within an allelic series); in [9], 9.39 upbm affinity estimate (log intensity, higher = more binding, comparable within an allelic series); in experiment [5], 8.23 upbm affinity estimate (log intensity, higher = more binding, comparable within an allelic series); in experiment [10], 9.41 upbm affinity estimate (log intensity, higher = more binding, comparable within an allelic series).
On to CCGGACGC, for which the binding signal was 8.6 upbm affinity estimate (log intensity, higher = more binding, comparable within an allelic series) in [1]; 8.5 upbm affinity estimate (log intensity, higher = more binding, comparable within an allelic series) in [3]; 7.11 upbm affinity estimate (log intensity, higher = more binding, comparable within an allelic series) in experiment [12]; 8.59 upbm affinity estimate (log intensity, higher = more binding, comparable within an allelic series) in experiment [5]; 7.2 upbm affinity estimate (log intensity, higher = more binding, comparable within an allelic series) in [13]; 7.16 upbm affinity estimate (log intensity, higher = more binding, comparable within an allelic series) in [14].
In the case of GCGGGTGA, the binding signal in [1] is 8.59 upbm affinity estimate (log intensity, higher = more binding, comparable within an allelic series); in [3], 8.45 upbm affinity estimate (log intensity, higher = more binding, comparable within an allelic series); in [5] it was 8.62 upbm affinity estimate (log intensity, higher = more binding, comparable within an allelic series).
Turning to GCGCGGCA, the binding signal in [1] was 8.49 upbm affinity estimate (log intensity, higher = more binding, comparable within an allelic series); in [2], 7.06 upbm affinity estimate (log intensity, higher = more binding, comparable within an allelic series); in [3], 8.54 upbm affinity estimate (log intensity, higher = more binding, comparable within an allelic series); in [15] it was 9.57 upbm affinity estimate (log intensity, higher = more binding, comparable within an allelic series); in experiment [8], 9.56 upbm affinity estimate (log intensity, higher = more binding, comparable within an allelic series); in experiment [16] it was 7.82 upbm affinity estimate (log intensity, higher = more binding, comparable within an allelic series). The binding signal in experiment [4] was 10.3 upbm affinity estimate (log intensity, higher = more binding, comparable within an allelic series); in experiment [9], 9.62 upbm affinity estimate (log intensity, higher = more binding, comparable within an allelic series); in [17], 7.75 upbm affinity estimate (log intensity, higher = more binding, comparable within an allelic series); in experiment [18], 7.66 upbm affinity estimate (log intensity, higher = more binding, comparable within an allelic series); in [5], 8.56 upbm affinity estimate (log intensity, higher = more binding, comparable within an allelic series); in experiment [19] it was 7.72 upbm affinity estimate (log intensity, higher = more binding, comparable within an allelic series). Moreover, the binding signal in [10] is 9.62 upbm affinity estimate (log intensity, higher = more binding, comparable within an allelic series); in [6] it was 10.4 upbm affinity estimate (log intensity, higher = more binding, comparable within an allelic series); in experiment [20], 7.83 upbm affinity estimate (log intensity, higher = more binding, comparable within an allelic series); in [7], 6.94 upbm affinity estimate (log intensity, higher = more binding, comparable within an allelic series).
For CTCAGGCC, the binding signal in [1] was 8.41 upbm affinity estimate (log intensity, higher = more binding, comparable within an allelic series); in experiment [2], 7.06 upbm affinity estimate (log intensity, higher = more binding, comparable within an allelic series); in [3] it was 8.36 upbm affinity estimate (log intensity, higher = more binding, comparable within an allelic series); in experiment [4], 10.3 upbm affinity estimate (log intensity, higher = more binding, comparable within an allelic series); in [5], 8.4 upbm affinity estimate (log intensity, higher = more binding, comparable within an allelic series); in experiment [6], 10.4 upbm affinity estimate (log intensity, higher = more binding, comparable within an allelic series). For the same sequence, the binding signal in experiment [7] is 7.06 upbm affinity estimate (log intensity, higher = more binding, comparable within an allelic series).

(Values after publication PMC11006913.)
